The source made the active and inactive calls.

For assay [1], the system named is PRMT1 (protein arginine N-methyltransferase 1). The assay can be described thus: PRMT1 binders on small-molecule microarrays, primary screen, biochemical, small-molecule microarray, 635 nm fluorescence (AID 1088).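 Also: binding of Prmt1 protein to compounds spotted on small-molecule microarray slides.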 Conditions: small-molecule microarray binding, higher = more signal.
A short description of assay [2]: yeast growth modulation, basal conditions, primary screen, YJM789 clinical isolate, OD600, 24 h (AID 1089).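 Also: growth of clinical yeast isolate S. cerevisiae YJM 789 seeded 1000 cells per well; test concentration not given here.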 To be noted: S. cerevisiae YJM789 growth, higher = more signal, called active from +8 up or from −8 down.
Assay [3] can be described thus: fission yeast growth modulation, primary screen, strain 972, OD600, 24 h, no modulator (AID 1090).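 Also: basal condition with compound alone and no growth modifier present; test concentration not given here.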 To be noted: S. pombe 972 growth, higher = more signal, called active from +8 up or from −8 down.
Assay [4] in a line: S. cerevisiae growth modulation with rapamycin, primary screen, strain BY4716, OD600, 96 h (AID 1091). Also: test concentration not given here. To be noted: higher = more signal, called active from +8 up or from −8 down.
Assay [5] has as its target Torsin-1A-interacting protein 2 (Homo sapiens) (UniProt Q8NFQ8). The experiment in a line: LULL1 binders on small-molecule microarray, primary screen, cell lysate, human LULL1 lysate, 635/667 nm fluorescence (AID 1092).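 Also: probe is lysate of COS7 cells overexpressing human LULL1; score merges per-feature 667 nm fluorescence with signal-to-noise.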 Conditions: hLULL1 lysate binding, 635 nm fluorescence, higher = more signal.
The nature of assay [6]: E. coli growth modulation, two-sided OD650, primary screen, E. coli filamentation project, strain DRC41, 24 h (AID 1093).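 Also: MC1000 strain lacking acrAB efflux and sulA so SOS filamentation is blocked; test concentration not given here.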 To be noted: OD650, 24 h, higher = more signal, called active from +8 up or from −8 down.
The nature of assay [7]: small-molecule microarray binders of probe aLefty2, primary screen, biochemical, biotinylated probe, 635/667 nm fluorescence (AID 1094).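 Also: score merges spot fluorescence near 667 nm with spot signal-to-noise ratio.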 Conditions: higher = more signal.
The subject of assay [8] is Noggin (protein binding on small-molecule microarray). The experiment in a line: Noggin binders on small-molecule microarray, primary screen, biochemical, 635/667 nm fluorescence (AID 1095).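 Also: score merges 667 nm feature fluorescence with signal to noise over triplicate slides.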 To be noted: 635 nm fluorescence, higher = more signal.
In assay [9] the target is Neurogenic locus notch homolog protein 3 (Homo sapiens) (UniProt Q9UM47). The experiment in a line: NOTCH3 binders on small-molecule microarray, primary screen, biochemical, 635/667 nm fluorescence (AID 1096). To be noted: NOTCH3 binding, 635 nm fluorescence, higher = more signal.
Assay [10] is described as follows: small-molecule microarray binders of probe aEGFR, primary screen, biochemical, biotinylated probe, 635/667 nm fluorescence (AID 1097).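 Also: probe is a biotinylated anti-EGFR antibody binding compounds printed on slides; score combines fluorescence near 667 nm and signal to noise of each spot.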 Conditions: higher = more signal.
Assay [11] deals with Plasmodium falciparum Sir2 (PF13_0152, Sir2A). The assay can be described thus: pfSir2 binders on small-molecule microarrays, primary screen, biochemical, small-molecule microarray, 635 nm fluorescence (AID 1098).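 Also: score merges spot fluorescence intensity with its signal-to-noise ratio.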 To be noted: small-molecule microarray binding, fluorescence 635 nm; higher = more signal.
Assay [12] in a line: small-molecule microarray binders of probe aDKK1, primary screen, biochemical, biotinylated probe, 635/667 nm fluorescence (AID 1099).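 Also: score merges 667nm spot fluorescence with signal to noise across triplicate slides; reference of the scale not given here.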 To be noted: higher = more signal.
A short description of assay [13]: small-molecule microarray binders of probe aCHRDL2, primary screen, biochemical, biotinylated probe, 635/667 nm fluorescence (AID 1100). To be noted: higher = more signal.
Assay [14] in a line: splicing luciferase reporter signal modulators, primary screen, spliceosome inhibition project, cell-based, HEK293, splice +/- reporter (AID 1101).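 Also: HEK293 cells carrying a splicing-competent luciferase reporter gene; test concentration not given here.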 To be noted: luminescence, 24 h, higher = more signal, called active from +8 up or from −8 down. (In general: A reporter such as luciferase makes a cellular process visible.)
Assay [15] addresses Fibroblast growth factor 10 (Homo sapiens) (UniProt O15520). The assay can be described thus: FGF10 binders on small-molecule microarrays, primary screen, biochemical, small-molecule microarray, 635 nm fluorescence (AID 1102). Conditions: FGF10 binding, fluorescence 635 nm, higher = more signal.
In assay [16] the test system is glycogen synthase kinase-3 (GSK3A per assay name; protocol says GSK3B). The assay can be described thus: GSK3 binders on small-molecule microarrays, primary screen, biochemical, small-molecule microarray, 635 nm fluorescence, GSK3A (AID 1103). Also: the record names both GSK3A and GSK3B. To be noted: small-molecule microarray binding, fluorescence 635 nm; higher = more signal.
The target of assay [17] is Epidermal growth factor receptor (Homo sapiens) (UniProt P00533). The experiment in a line: EGFR binders on small-molecule microarrays, primary screen, biochemical, small-molecule microarray, 635 nm fluorescence (AID 1104).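 Also: score merges 667 nm emission intensity with spot signal to noise over triplicate slides.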 To be noted: EGFR binding, higher = more signal.
The target of assay [18] is Follistatin-related protein 3 (Homo sapiens) (UniProt O95633). The assay can be described thus: FSTL3 binders on small-molecule microarrays, primary screen, biochemical, small-molecule microarray, 635 nm fluorescence (AID 1105).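 Also: score merges emission near 667 nm and signal to noise per printed spot across three slides.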 Conditions: FSTL3 binding, higher = more signal.
The target of assay [19] is Dickkopf-related protein 1 (Homo sapiens) (UniProt O94907). The experiment in a line: DKK1 binders on small-molecule microarrays, primary screen, biochemical, small-molecule microarray, 635 nm fluorescence scan (AID 1106).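 Also: score merges emission near 667 nm with signal to noise over three replicate slides.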 Conditions: DKK1 binding, higher = more signal.
Assay [20] concerns Inhibin beta A chain (activin A). The experiment in a line: INHBA (activin A) binders on microarrays, primary screen, biochemical, small-molecule microarray, 635 nm fluorescence scan (AID 1107).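 Also: mouse activin A protein probed at 4.33 µg/mL on printed slides; score merges bound-protein fluorescence near 667 nm with spot signal-to-noise.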 To be noted: small-molecule microarray binding, higher = more signal.

Chain of Neurogenic locus notch homolog protein 3 (Homo sapiens) (Q9UM47 whole entry, looked up): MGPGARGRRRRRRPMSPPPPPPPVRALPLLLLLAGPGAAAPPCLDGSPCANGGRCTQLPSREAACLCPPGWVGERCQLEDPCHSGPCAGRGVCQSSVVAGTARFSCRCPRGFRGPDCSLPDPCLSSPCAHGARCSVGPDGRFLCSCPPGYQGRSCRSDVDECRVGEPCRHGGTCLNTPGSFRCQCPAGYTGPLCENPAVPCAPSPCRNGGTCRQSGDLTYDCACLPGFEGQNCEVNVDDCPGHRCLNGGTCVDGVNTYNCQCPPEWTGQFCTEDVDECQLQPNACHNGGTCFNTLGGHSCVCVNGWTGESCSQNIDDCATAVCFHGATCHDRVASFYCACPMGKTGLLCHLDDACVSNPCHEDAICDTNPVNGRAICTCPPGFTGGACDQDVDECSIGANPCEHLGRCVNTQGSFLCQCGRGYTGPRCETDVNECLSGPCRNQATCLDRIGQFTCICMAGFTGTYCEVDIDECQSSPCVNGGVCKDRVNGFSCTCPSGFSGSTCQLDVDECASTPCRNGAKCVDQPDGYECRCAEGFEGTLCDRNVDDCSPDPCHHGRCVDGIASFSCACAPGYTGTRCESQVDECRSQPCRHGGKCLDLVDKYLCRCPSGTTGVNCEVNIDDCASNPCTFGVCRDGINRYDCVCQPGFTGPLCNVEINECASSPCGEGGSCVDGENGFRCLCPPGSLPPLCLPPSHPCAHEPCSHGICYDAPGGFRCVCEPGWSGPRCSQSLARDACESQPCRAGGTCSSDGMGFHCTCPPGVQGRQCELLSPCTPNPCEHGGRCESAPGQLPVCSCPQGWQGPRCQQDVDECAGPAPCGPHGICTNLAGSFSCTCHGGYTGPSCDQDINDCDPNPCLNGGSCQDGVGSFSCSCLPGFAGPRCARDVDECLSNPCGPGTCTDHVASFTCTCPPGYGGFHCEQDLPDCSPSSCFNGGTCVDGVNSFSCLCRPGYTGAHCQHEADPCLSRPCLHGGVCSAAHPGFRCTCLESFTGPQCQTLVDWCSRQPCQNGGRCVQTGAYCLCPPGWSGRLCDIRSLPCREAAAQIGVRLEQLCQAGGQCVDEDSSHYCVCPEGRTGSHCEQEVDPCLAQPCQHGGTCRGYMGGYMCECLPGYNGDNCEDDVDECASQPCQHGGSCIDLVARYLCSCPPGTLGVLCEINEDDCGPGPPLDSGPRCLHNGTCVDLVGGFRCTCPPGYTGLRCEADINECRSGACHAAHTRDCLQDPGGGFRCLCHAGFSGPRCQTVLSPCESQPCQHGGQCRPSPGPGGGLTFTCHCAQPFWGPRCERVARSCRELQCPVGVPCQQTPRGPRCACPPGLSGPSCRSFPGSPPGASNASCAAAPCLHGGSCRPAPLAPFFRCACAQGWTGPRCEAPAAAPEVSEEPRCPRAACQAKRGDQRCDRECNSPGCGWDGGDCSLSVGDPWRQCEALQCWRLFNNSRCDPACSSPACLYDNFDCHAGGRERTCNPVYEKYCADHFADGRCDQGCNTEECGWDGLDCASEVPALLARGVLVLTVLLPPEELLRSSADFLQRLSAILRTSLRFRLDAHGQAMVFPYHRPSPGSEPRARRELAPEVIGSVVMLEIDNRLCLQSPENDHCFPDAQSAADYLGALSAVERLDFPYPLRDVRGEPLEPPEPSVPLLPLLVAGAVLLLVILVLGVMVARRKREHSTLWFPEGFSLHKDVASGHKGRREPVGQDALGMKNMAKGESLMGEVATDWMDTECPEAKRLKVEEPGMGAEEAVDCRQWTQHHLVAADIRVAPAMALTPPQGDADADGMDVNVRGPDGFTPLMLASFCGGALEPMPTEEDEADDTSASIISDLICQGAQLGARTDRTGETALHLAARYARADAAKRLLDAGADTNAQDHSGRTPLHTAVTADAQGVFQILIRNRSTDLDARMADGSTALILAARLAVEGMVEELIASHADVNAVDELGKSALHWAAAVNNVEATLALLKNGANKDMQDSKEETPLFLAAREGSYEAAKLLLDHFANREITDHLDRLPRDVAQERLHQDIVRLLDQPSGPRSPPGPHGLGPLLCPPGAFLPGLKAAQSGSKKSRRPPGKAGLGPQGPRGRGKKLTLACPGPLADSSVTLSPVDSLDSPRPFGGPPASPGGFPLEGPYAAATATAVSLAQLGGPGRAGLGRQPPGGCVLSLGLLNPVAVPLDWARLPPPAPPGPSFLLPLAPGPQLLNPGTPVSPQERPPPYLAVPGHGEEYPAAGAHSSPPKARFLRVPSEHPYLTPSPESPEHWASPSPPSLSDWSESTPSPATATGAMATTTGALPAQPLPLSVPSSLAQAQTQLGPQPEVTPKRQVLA
Chain of Follistatin-related protein 3 (Homo sapiens) (O95633 whole entry, looked up): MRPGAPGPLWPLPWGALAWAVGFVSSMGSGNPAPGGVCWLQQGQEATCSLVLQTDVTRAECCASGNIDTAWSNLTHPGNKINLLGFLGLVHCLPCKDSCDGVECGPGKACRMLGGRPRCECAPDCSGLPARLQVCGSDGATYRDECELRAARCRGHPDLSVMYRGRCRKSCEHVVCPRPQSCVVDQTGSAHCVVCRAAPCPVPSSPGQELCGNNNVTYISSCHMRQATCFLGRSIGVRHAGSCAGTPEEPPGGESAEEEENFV
Chain of Dickkopf-related protein 1 (Homo sapiens) (O94907 whole entry, looked up): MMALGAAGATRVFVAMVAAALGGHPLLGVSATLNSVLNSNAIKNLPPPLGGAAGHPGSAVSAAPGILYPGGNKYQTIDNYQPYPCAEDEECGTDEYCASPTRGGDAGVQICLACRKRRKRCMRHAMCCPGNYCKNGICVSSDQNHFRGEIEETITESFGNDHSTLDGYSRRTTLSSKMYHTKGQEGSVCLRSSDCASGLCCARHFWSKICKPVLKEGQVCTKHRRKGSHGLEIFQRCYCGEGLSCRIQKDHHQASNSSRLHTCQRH
Chain of Epidermal growth factor receptor (Homo sapiens) (P00533 whole entry, looked up): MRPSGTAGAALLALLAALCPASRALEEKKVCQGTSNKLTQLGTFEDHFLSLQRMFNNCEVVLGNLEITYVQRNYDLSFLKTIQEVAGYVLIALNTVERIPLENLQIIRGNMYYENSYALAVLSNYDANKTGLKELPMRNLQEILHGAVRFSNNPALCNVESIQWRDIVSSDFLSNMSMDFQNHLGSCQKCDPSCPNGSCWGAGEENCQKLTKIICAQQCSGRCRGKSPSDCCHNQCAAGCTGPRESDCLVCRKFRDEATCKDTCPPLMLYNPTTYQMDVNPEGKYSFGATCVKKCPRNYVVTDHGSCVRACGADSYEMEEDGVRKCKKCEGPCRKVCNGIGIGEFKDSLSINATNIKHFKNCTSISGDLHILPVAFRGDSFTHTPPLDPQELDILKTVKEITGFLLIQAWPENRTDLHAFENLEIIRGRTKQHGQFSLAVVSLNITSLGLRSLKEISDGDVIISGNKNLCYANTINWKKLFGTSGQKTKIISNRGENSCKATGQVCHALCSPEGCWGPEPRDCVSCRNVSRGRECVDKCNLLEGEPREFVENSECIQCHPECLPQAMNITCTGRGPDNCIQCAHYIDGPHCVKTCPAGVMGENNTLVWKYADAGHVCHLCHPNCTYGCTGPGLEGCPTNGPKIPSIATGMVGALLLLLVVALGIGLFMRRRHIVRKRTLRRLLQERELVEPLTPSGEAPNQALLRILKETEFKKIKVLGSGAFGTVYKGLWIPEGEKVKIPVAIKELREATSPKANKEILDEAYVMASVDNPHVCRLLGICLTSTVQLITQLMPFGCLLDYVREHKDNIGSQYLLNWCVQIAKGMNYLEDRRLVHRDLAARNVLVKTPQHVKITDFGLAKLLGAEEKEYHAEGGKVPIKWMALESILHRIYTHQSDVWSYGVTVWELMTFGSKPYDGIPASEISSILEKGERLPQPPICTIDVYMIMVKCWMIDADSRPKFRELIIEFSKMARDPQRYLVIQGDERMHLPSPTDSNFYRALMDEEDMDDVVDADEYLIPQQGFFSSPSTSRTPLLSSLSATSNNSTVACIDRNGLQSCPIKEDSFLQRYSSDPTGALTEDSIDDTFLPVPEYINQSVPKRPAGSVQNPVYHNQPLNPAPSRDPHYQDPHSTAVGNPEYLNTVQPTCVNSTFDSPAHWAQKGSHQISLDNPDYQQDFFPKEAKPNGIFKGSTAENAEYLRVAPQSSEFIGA
Chain of Torsin-1A-interacting protein 2 (Homo sapiens) (Q8NFQ8 whole entry, looked up): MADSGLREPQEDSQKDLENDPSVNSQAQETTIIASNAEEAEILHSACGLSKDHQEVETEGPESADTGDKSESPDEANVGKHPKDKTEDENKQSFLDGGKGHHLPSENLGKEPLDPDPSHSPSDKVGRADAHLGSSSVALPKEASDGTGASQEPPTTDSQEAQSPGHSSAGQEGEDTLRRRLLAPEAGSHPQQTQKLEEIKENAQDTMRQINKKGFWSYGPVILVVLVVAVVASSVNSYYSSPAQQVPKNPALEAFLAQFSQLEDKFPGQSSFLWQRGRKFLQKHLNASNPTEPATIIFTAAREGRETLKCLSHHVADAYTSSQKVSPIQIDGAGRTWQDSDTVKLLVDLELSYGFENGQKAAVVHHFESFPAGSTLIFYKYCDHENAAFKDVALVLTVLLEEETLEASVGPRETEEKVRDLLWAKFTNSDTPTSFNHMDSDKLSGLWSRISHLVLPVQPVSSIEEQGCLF
Chain of Fibroblast growth factor 10 (Homo sapiens) (O15520 whole entry, looked up): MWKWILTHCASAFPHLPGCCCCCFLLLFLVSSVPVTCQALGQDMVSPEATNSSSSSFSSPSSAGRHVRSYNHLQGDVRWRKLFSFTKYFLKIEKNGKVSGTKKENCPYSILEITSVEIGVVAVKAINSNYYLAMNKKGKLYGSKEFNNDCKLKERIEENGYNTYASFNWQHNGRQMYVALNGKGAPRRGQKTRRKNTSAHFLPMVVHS

Regarding `CCOC(=O)C1=C[C@@H](C(C)(C)C)N(S(=O)(=O)c2ccc(C)cc2)[C@H]1c1ccccc1Cl`, the composite z-score in assay [1] amounted to 1.53; in assay [5], 2.61; in assay [7] it was 0.144; in assay [8], 0.614; in assay [9], 1.05; in [10] it was 0.0522. Moreover, the composite z-score in assay [11] was found to be 0.993; in assay [12], 1.18; in assay [13], 1.11; in [15], 0.915; in assay [16] it was 1.29; in [17] it was 0.292. Besides, the composite z-score in assay [18] was found to be 1.18; in assay [19], 0.0627; in [20], 0.0829. Further, the z-score is 0.168 (inactive) in [2]; 2.3 (inactive) in assay [3]; 2.15 (inactive) in assay [4]; -0.766 (inactive) in [6]; -0.232 (inactive) in assay [14].

Turning to `C=CCC(OC(C)=O)[C@@H]1[C@@H](N(Cc2ccc(-c3cccc(C(F)(F)F)c3)o2)C(=O)c2cccc3ccccc23)c2cc(OCCCO)ccc2N1C(=O)c1ccc2ccccc2n1` (stereo not given in full), the composite z-score in assay [1] was 0.24; in [5], -0.039; in [7] it was -0.0209; in [8], -0.029; in assay [9], -0.684; in [10], -0.132. The composite z-score is 0.765 in assay [11]; -0.262 in [12]; 0.52 in assay [13]; 0.0448 in assay [15]; -0.684 in assay [16]; -0.117 in assay [17]. The figures for the composite z-score in assay [18], in assay [19] and in [20] were 0.113, 0.144 and 1.47, respectively. Also, the z-score in assay [2] is 0.75 (inactive); in assay [3], 0.835 (inactive); in assay [4] it was 0.356 (inactive); in assay [6], -0.746 (inactive); in [14], -1.29 (inactive).

Turning to `C=C(C(=O)CC[C@@H](OC(C)=O)c1cccc(OCCO)c1)C(C)C`, the composite z-score in assay [1] is 0.745; in assay [5], 1.62; in assay [7], -0.186; in assay [8] it was -0.0056; in assay [9], 0.507; in [10], -0.207. Also, the composite z-score is 1.24 in assay [11]; -0.136 in assay [12]; 0.114 in assay [13]; 0.0186 in assay [15]; -0.664 in assay [16]; -0.649 in assay [17]. For the same compound, the composite z-score in assay [18] is -0.0718; in assay [19], -0.375; in assay [20], 1.35. Further, the z-score was 1.55 (inactive) in [2]; -0.464 (inactive) in assay [3]; 0.339 (inactive) in assay [4]; 0.351 (inactive) in assay [6]; 2.37 (inactive) in assay [14].

Turning to `CC(C)CNC(=O)[C@@H]1c2ccccc2C(=O)N(C(C)C)[C@H]1c1ccc(CO)cc1`, the composite z-score in [1] is 0.12; in assay [5], 2.33; in assay [7] it was -0.166; in assay [8], 0.126; in [9] it was 0.0151; in assay [10], -0.246. Moreover, the composite z-score was 1.36 in assay [11]; 0.0026 in assay [12]; 0.763 in assay [13]; -0.787 in assay [15]; -0.221 in assay [16]; -0.5 in assay [17]. In addition, the values for the composite z-score in assay [18], in assay [19] and in [20] were -0.573, -0.382 and 0.849, respectively. Further, the z-score in assay [2] was -1.37 (inactive); in assay [3] it was 0.0396 (inactive); in [4], -0.421 (inactive); in assay [6], 0.794 (inactive); in [14] it was -1.26 (inactive).

Turning to `COCCOC(=O)N1C(=O)[C@@]2(c3cc(C#CCCO)ccc31)[C@H](C(=O)N1CCc3cc(OC)c(OC)cc3C1)[C@H]1C(=O)O[C@H](c3ccccc3)[C@H](c3ccccc3)N1[C@@H]2c1ccccc1OCCO`, the composite z-score in [1] was 1.55; in assay [5], 2.81; in assay [7], -0.0159; in [8] it was 1.81; in [9], 1.1; in assay [10], -0.0564. The composite z-score in assay [11] was 1.64; in assay [12], -0.232; in assay [13] it was 0.0036; in assay [15], 1.42; in [16] it was 1.29; in assay [17], 0.861. The composite z-score in assay [18] turned out to be 1.32; in assay [19], 0.35; in assay [20] it was 0.748. The z-score in assay [2] was 2.65 (inactive); in assay [3], 1.65 (inactive); in [4], 3.88 (inactive); in assay [6] it was 0.156 (inactive); in assay [14], -0.961 (inactive).
